Data: PubChem BioAssay (EPA / NIEHS)
Values joined by “and” are separate entries in the source; they are usually repeats but may differ in a detail not shown here. Equal entries are not always repeated. Active and inactive are the calls of the source. How the source made its calls: active means hit-call score of the fitted dose curve at least 0.9, where 1 is the maximum; inactive means score below 0.9.

Legend:
[1] = ATG_CRE_CIS: Attagene CIS-FACTORIAL HepG2 Assay for human cAMP Responsive Element (CRE) binding protein 3 (AID 2282926); conditions: HepG2 CRE cis-reporter, Attagene multiplexed mRNA; actives raise or lower the signal
Procedure, shortened: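 Capillary electrophoresis of 6-FAM-labelled, HpaI-digested PCR products quantified reporter transcripts. These came from HepG2 transiently transfected with cis-element reporters and exposed to test chemicals for 24 hours, with DMSO defining baseline activity.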

[2] = target: CCAAT/enhancer-binding protein beta (Homo sapiens) (UniProt P17676); assay: ATG_C_EBP_CIS: Attagene CIS-FACTORIAL HepG2 Assay for human CCAAT/Enhancer Binding Protein (C/EBP) beta (AID 2282927); conditions: HepG2 Attagene cis-factorial transcription factor reporter; actives raise or lower the signal
Chain of CCAAT/enhancer-binding protein beta (Homo sapiens) (P17676 whole entry, looked up): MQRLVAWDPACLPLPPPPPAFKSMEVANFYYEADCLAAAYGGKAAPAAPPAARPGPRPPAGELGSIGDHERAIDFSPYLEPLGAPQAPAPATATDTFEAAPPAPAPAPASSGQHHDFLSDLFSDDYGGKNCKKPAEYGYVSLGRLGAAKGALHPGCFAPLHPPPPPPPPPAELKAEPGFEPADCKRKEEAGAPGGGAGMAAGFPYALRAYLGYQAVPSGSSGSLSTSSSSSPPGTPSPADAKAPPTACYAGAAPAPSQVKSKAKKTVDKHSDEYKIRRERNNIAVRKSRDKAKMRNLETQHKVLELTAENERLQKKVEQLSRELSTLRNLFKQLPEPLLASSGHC
Procedure, shortened: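 Transiently transfected HepG2 (MRTU library, endogenous TF-driven promoters); 24 h dosing; total RNA → oligo(dT) RT → PCR → 6-FAM primer extension → HpaI digest → CE; fit bidirectionally vs DMSO.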

[3] = ATG_CMV_CIS: Attagene CIS-FACTORIAL HepG2 Assay for human CMV (Internal Marker) (AID 2282928); conditions: HepG2 CMV promoter reporter, transcription factor profiling; actives raise or lower the signal;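 further: endpoint acts as a background internal control marker rather than a target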
Procedure, shortened: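 Reporter transcripts from transfected HepG2 cells are isolated after 24 h of chemical dosing, reverse-transcribed and amplified. Fragments labeled with 6-FAM are cut with HpaI and quantified by capillary electrophoresis; DMSO defines baseline.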

[4] = ATG_DR4_LXR_CIS: Attagene CIS-FACTORIAL HepG2 Assay for human Liver X Receptor (LXR), DR4 submotif (AID 2282929); conditions: HepG2 Attagene DR4 cis-reporter, mRNA transcription; actives raise or lower the signal
Procedure, shortened: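 The endpoint is DR4-element-driven reporter transcripts after 24 h chemical exposure of transfected HepG2 cells. These were measured via RT-PCR and capillary electrophoresis, and gain or loss of signal was fitted relative to DMSO controls.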

[5] = target: Aryl hydrocarbon receptor (Homo sapiens) (UniProt P35869); assay: ATG_Ahr_CIS: Attagene CIS-FACTORIAL HepG2 Assay for human Aryl Hydrocarbon Receptor (Ahr) (AID 2282930); conditions: HepG2 AhR cis-factorial reporter transcription; actives raise or lower the signal
Chain of Aryl hydrocarbon receptor (Homo sapiens) (P35869 whole entry, looked up): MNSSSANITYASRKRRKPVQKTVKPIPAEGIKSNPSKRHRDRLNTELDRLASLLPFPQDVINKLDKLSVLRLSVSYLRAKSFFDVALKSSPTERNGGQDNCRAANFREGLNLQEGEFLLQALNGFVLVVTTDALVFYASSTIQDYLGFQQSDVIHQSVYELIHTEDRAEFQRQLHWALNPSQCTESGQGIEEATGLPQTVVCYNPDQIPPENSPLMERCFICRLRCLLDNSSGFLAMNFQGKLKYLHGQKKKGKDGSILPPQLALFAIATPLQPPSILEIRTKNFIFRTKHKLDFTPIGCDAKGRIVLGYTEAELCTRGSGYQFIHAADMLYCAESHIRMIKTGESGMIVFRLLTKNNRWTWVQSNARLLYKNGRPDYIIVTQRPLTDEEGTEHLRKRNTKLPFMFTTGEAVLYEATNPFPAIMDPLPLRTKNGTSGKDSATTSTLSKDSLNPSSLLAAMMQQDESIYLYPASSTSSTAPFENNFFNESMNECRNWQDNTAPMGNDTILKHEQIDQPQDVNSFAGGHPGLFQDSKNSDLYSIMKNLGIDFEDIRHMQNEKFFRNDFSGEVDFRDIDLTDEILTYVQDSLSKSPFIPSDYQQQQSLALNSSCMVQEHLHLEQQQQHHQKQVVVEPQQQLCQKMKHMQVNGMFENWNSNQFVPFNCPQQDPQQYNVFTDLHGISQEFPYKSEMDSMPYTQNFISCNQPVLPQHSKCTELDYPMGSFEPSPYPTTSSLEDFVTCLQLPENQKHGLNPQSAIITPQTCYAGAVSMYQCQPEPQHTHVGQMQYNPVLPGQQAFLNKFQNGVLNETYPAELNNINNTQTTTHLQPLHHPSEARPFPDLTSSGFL
Procedure, shortened: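 Read-out: reporter mRNA quantified by RT-PCR with fluorescent primer extension and capillary electrophoresis. Human HepG2 liver cells carried transfected cis-promoter reporter units and were exposed to chemical for 24 h; gain or loss fitted relative to DMSO.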

[6] = ATG_AP_1_CIS: Attagene CIS-FACTORIAL HepG2 Assay for human Activator Protein 1 (AP-1) (AID 2282931); conditions: HepG2 Attagene cis-factorial AP-1 reporter mRNA; actives raise or lower the signal
Procedure, shortened: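 Readout is reporter transcript level from endogenous transcription factor activity, quantified by RT-PCR with fluorescent primer extension and capillary electrophoresis. Transiently transfected HepG2 cells, 24 h exposure. Curves fitted both directions versus DMSO.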

[7] = ATG_AP_2_CIS: Attagene CIS-FACTORIAL HepG2 Assay for human Activator Protein 2 (AP-2) (AID 2282932); conditions: HepG2 AP-2 cis-reporter, Attagene transcription factor profiling; actives raise or lower the signal
Procedure, shortened: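 Read-out: fluorescent reporter mRNA via RT-PCR and capillary electrophoresis, 24 h post-dose in transiently transfected HepG2. Endogenous factors drive cis-promoter reporters; gain or loss of signal fitted bidirectionally against DMSO.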

[8] = target: Transcription factor E2F1 (Homo sapiens) (UniProt Q01094); assay: ATG_E2F_CIS: Attagene CIS-FACTORIAL HepG2 Assay for human E2F Transcription Factor 1 (AID 2282935); conditions: HepG2 Attagene cis-reporter, E2F reporter RNA transcripts; actives raise or lower the signal
Chain of Transcription factor E2F1 (Homo sapiens) (Q01094 whole entry, looked up): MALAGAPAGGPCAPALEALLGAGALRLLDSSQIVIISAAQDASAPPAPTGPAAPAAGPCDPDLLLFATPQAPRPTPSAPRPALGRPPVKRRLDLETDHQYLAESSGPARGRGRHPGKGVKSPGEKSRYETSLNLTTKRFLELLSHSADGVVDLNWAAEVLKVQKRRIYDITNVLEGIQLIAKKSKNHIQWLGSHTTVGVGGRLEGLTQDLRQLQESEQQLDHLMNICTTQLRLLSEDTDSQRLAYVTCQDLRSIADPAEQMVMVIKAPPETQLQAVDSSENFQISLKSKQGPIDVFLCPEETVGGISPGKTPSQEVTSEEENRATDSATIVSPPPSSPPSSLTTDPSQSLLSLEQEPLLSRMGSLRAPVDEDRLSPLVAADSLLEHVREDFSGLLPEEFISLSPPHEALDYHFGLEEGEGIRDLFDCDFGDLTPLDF
Procedure, shortened: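 Transient MRTU transfection of HepG2; 24 h compound exposure; RNA → oligo(dT) RT → PCR → FAM label → HpaI cut → CE fluorescence. Gain/loss of signal fit against DMSO.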

[9] = ATG_BRE_CIS: Attagene CIS-FACTORIAL HepG2 Assay for human Bone Morphogenetic Protein (BMP) Response Element (BRE) (AID 2282933); conditions: HepG2 BMP response element reporter, Attagene transcription factor profiling; actives raise or lower the signal
Procedure, shortened: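 Fluorescence-labelled reporter cDNA fragments, separated by capillary electrophoresis, gave the signal for this component of a 52-readout multiplex. HepG2 cells were transfected, exposed to chemicals for 24 h, and compared with DMSO using bidirectional fitting.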

[10] = target: Retinoic acid receptor alpha (Homo sapiens) (UniProt P10276); assay: ATG_DR5_RAR_CIS: Attagene CIS-FACTORIAL HepG2 Assay for human Retinoic Acid Receptor Alpha (RARE), DR5 submotif (AID 2282934); conditions: HepG2 Attagene cis-factorial RARE DR5 reporter, mRNA; actives raise or lower the signal
Chain of Retinoic acid receptor alpha (Homo sapiens) (P10276 whole entry, looked up): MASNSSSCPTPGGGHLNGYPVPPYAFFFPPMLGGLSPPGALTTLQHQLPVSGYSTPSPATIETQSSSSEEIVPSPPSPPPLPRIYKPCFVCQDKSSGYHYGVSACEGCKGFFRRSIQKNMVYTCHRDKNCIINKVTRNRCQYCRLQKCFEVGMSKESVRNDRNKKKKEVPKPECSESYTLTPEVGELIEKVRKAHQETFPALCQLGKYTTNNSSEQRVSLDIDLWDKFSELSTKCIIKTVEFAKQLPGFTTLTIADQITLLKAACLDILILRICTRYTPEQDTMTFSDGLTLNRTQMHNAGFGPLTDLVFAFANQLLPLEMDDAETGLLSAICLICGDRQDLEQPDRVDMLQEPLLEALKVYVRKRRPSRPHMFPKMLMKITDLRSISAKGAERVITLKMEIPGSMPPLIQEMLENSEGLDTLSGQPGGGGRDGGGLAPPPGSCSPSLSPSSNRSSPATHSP
Procedure, shortened: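 Read-out: DR5-driven reporter transcript measured by RT-PCR, 6-FAM primer extension, HpaI digest and capillary electrophoresis. Human HepG2 liver cells carry transiently transfected cis-element reporter constructs; dosing lasts 24 h. Gain or loss of signal fitted against DMSO baseline.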

Measured: AC50

CCCCCCCCCCCCCCCCOS(=O)(=O)O
active: [4] 24.5 µM | [6] 28.5 µM
not listed: [9] | [10]
inactive: all other assays above

Cc1cccc(O)c1C
not listed: [9] | [10]
inactive: all other assays above

c1ccc(C(O[C@@H]2CCCN(CCc3ccc4c(c3)OCO4)C2)c2ccccc2)cc1
active: [3] 50.8 µM | [4] 47.4 µM | [5] 18.1 µM | [6] 52.1 µM
inactive: [1] | [2] | [7] | [8]

CCCCN1C(=O)[C@@H]([C@H](O)C2CCCCC2)NC(=O)C12CCN(Cc1ccc(Oc3ccc(C(=O)O)cc3)cc1)CC2
active: [2] 32.9 µM | [4] 71.5 µM
not listed: [10]
inactive: all other assays above

O=c1[nH]cnc2c1ncn2[C@H]1CC[C@@H](CO)O1
not listed: [9]
inactive: all other assays above

CC1(C)C(=O)N(Cl)C(=O)N1Cl
not listed: [10]
inactive: all other assays above

C=CN1CCCC1=O
not listed: [9] | [10]
inactive: all other assays above

CC(C)CC(C)O (configuration not stated)
not listed: [9] | [10]
inactive: all other assays above

OCc1ccccc1
not listed: [9]
inactive: all other assays above

FC(F)(F)COC(OCC(F)(F)F)OCC(F)(F)F
not listed: [9]
inactive: all other assays above

CCc1ccc(O)c(C(C)(C)C)c1
active: [3] 43 µM | [6] 43.7 µM
not listed: [9] | [10]
inactive: all other assays above

CC(C)c1nnc2ccc(-c3ocnc3-c3cc(F)ccc3F)cn12
not listed: [10]
inactive: all other assays above

OCCNCCO
not listed: [10]
inactive: all other assays above

FC(F)C(F)(F)COCC1CO1 (configuration not stated)
not listed: [10]
inactive: all other assays above

COS(C)(=O)=O
active: [5] 22.1 µM
not listed: [10]
inactive: all other assays above

O=C(O)c1cccc(C(=O)O)c1
not listed: [9] | [10]
inactive: all other assays above

CCCCCCCCN(C)C
not listed: [5] | [10]
inactive: all other assays above

Cn1c(=O)c2[nH]cnc2n(C)c1=O
not listed: [9] | [10]
inactive: all other assays above

CCCCCCCC1CCC(=O)O1 (configuration not stated)
not listed: [1] | [6] | [10]
inactive: all other assays above

C[C@]12C=CC(=O)C=C1CC[C@H]1[C@@H]3C[C@@H](O)[C@](O)(C(=O)CO)[C@@]3(C)C[C@H](O)[C@@]12F
not listed: [9] | [10]
inactive: all other assays above

CCc1cccc(CC)c1N
not listed: [9] | [10]
inactive: all other assays above

NNC(=O)c1ccncc1
not listed: [9] | [10]
inactive: all other assays above

Cn1cc[nH]c1=S
not listed: [4]
inactive: all other assays above

NC(N)=O
not listed: [5] | [9] | [10]
inactive: all other assays above

OCC(CO)(CO)CO
not listed: [9] | [10]
inactive: all other assays above

CC(=O)c1ccccc1
not listed: [9] | [10]
inactive: all other assays above

OC(O)(C(F)C(O)(O)C(F)(F)F)C(F)(F)F
inactive: [1] | [5] | [6] | [8]
active: [2] 78.9 µM and 82.9 µM | [3] 9 µM and 6.13 µM | [4] 37.9 µM and 4.59 µM | [7] 71 µM and 18.9 µM

O=S1(=O)CCCO1
not listed: [9] | [10]
inactive: all other assays above

c1ccc2c(c1)-c1cccc3c1c-2cc1ccccc13
active: [5] 57 nM and 28.1 µM
not listed: [9] | [10]
inactive: all other assays above

NC(=O)N(O)[C@@H]1COc2cc(OCc3ccccc3)ccc21
not listed: [9] | [10]
inactive: all other assays above

CCN(CC)C(=S)SSC(=S)N(CC)CC
active: [1] 76 µM | [3] 173 µM | [6] 25.8 µM | [9] 142 µM
inactive: [2] | [5] | [7] | [8]

O=S(=O)(O)c1ccc(N=Nc2c(O)ccc3cc(S(=O)(=O)O)ccc23)cc1
not listed: [9] | [10]
inactive: all other assays above

CCCC(CCC)C(=O)O
not listed: [4] | [10]
inactive: all other assays above

CNC(C)=O
not listed: [9] | [10]
inactive: all other assays above

CCCCC(CC)C(=O)OCCOCCOCCOC(=O)C(CC)CCCC (configuration not stated)
active: [4] 160 µM
not listed: [5] | [9] | [10]
inactive: all other assays above

Cc1nc(-c2ccccn2)ncc1C(=O)Nn1cc(C)c2cc(F)ccc21
not listed: [5] | [9] | [10]
inactive: all other assays above

CCCCOC(=O)c1ccccc1
not listed: [5]
inactive: all other assays above

CCOC(N)=O
not listed: [5] | [9] | [10]
inactive: all other assays above

O=C(O)[C@H](O)[C@@H](O)C(=O)O
not listed: [9] | [10]
inactive: all other assays above

CC(C)C(=O)Nc1ccc([N+](=O)[O-])c(C(F)(F)F)c1
active: [5] 135 µM | [6] 23.5 µM
not listed: [9] | [10]
inactive: all other assays above

CCCc1ccccc1
not listed: [5] | [9] | [10]
inactive: all other assays above

CCCCCCCC/C=C\CCCCCCCC(=O)OC[C@@H](O)[C@H]1OC[C@H](O)[C@H]1O
not listed: [5] | [10]
inactive: all other assays above

C[Si](C)(C)C(F)(F)C(F)(F)C(F)(F)F
not listed: [9] | [10]
inactive: all other assays above

OCCOCCOCCO
not listed: [5] | [10]
inactive: all other assays above
